# Test system: HEK293 WT BDD-FVIII-Gluc
# Test: secreted FVIII-Gluc luciferase Z-score vs DMSO control; higher = more FVIII-Gluc secretion
# Conditions: 5 µM
# Method: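 Natural plant-compound library (480 compounds, ST catalogue IDs) screened on HEK293 cells stably expressing WT BDD-FVIII-Gaussia luciferase fusion at 5 µM. Secreted Gluc activity in the medium is given as a Z-score relative to DMSO controls.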
row,SMILES,secreted FVIII-Gluc luciferase Z-score
1,O=c1cc(CO)occ1O,0.0386
2,O=c1c(O)c(-c2ccccc2)oc2cc(O)cc(O)c12,0.586
3,COc1cc(/C=C/C(=O)CC(=O)/C=C/c2ccc(O)c(OC)c2)ccc1O,0.567
4,CC(C)c1ccc2c(c1)CCC1C(C)(CN)CCC[C@]21C (stereo not given in full),0.04
5,N=C(N)NCCC[C@H](N)C(=O)O,0.938
6,O=C(O)C1=C[C@@H](O)[C@@H](O)[C@H](O)C1,0.3
7,C=C1CC/C=C(\C)CC[C@@H]2[C@@H]1CC2(C)C,0.299
8,COc1ccc2c(c1OC)C(=O)O[C@@H]2[C@H]1c2c(cc3c(c2OC)OCO3)CCN1C,-0.0362
9,CC1CC[C@H](C(C)C)C(O)C1 (stereo not given in full),0.453
10,O=C(O)c1cc(O)c2c(c1)C(=O)c1cccc(O)c1C2=O,0.381
11,COc1ccc2c(OC)c3ccoc3nc2c1OC,0.816
12,N[C@@H](Cc1c[nH]cn1)C(=O)O,0.64
13,O=c1c(O)c(-c2ccc(O)c(O)c2)oc2ccccc12,-0.791
14,O=c1ccn(C2OC(COP(=O)(O)O)C(O)C2O)c(=O)[nH]1 (stereo not given),0.638
15,O=c1[nH]c(=O)c2ncn([C@@H]3O[C@H](CO)[C@@H](O)[C@H]3O)c2[nH]1,0.541
16,CC1=CC(=O)C2=C(C)CCC3C(C)C(=O)OC3C12 (stereo not given),0.0708
17,C=C[C@@]1(C)C=C2CC[C@@H]3[C@](C)(CCC[C@@]3(C)C(=O)O)[C@H]2CC1,-0.481
18,C[C@H]1O[C@@H](O[C@H]2[C@@H](O)C[C@H](O[C@H]3[C@@H](O)C[C@H](O[C@H]4CC[C@@]5(C)[C@H](CC[C@@H]6[C@@H]5CC[C@]5(C)[C@@H](C7=CC(=O)OC7)CC[C@]65O)C4)O[C@@H]3C)O[C@@H]2C)C[C@H](O)[C@@H]1O,-4.57
19,Nc1nc2c(ncn2[C@@H]2O[C@H](CO)[C@@H](O)[C@H]2O)c(=O)[nH]1,1.04
20,CC(C)[C@@H]1CC[C@@H](C)C[C@H]1OC(=O)[C@@H](C)O,-0.146

row,SMILES,secreted FVIII-Gluc luciferase Z-score
1,C/C1=C\CC(OC(=O)c2ccc(O)cc2)/C(C)=C/C(O)C(C)(C)CCC1 (stereo not given),-0.0859
2,N[C@@H](Cc1c[nH]c2ccc(O)cc12)C(=O)O,0.43
3,CC1(C)CCC[C@@]2(C)C1CCC1(C)OC(=O)CC12 (stereo not given in full),0.281
4,OCc1ccccc1O[C@@H]1O[C@H](CO)[C@@H](O)[C@H](O)[C@H]1O,0.752
5,O=c1cc(-c2ccccc2O)oc2cc(O)cc(O)c12,0.64
6,C[C@@H]1O[C@@H](OC[C@H]2O[C@@H](Oc3c(-c4cccc(O)c4O)oc4cc(O)cc(O)c4c3=O)[C@H](O)[C@@H](O)[C@@H]2O)[C@H](O)[C@H](O)[C@H]1O,1.27
7,C=C1CCC2OC2(C)CCC2C1CC2(C)C (stereo not given),0.146
8,C[C@@H]1C(=O)O[C@H]2[C@@H](O)[C@@]34[C@H]5CC(C(C)(C)C)[C@]36[C@@H](OC(=O)[C@@H]6O)O[C@@]4(C(=O)O5)[C@@]12O (stereo not given in full),0.119
9,Cc1c(C)c2c(c(C)c1O)CC[C@@](C)(CCC[C@H](C)CCC[C@H](C)CCCC(C)C)O2,0.497
10,NCCc1cnc[nH]1,0.378
11,C[C@H](CCC(=O)O)[C@H]1CC[C@H]2[C@@H]3[C@H](O)C[C@@H]4C[C@H](O)CC[C@]4(C)[C@H]3C[C@H](O)[C@]12C,-0.337
12,C[C@H](CCC(=O)O)[C@H]1CC[C@H]2[C@@H]3C(=O)C[C@@H]4CC(=O)CC[C@]4(C)[C@H]3CC(=O)[C@]12C,0.818
13,COc1ccc(-c2coc3cc(O)ccc3c2=O)cc1,0.632
14,OC1CCC2Cc3ccccc3N=C12 (stereo not given),-0.361
15,O=c1ccc2cc3ccoc3cc2o1,-0.26
16,C[S+]([O-])CCC(N)C(=O)O (stereo not given),1.1
17,COc1ccc2c(=O)cc(-c3ccccc3)oc2c1O,0.609
18,CC(C)=CCC/C(C)=C/CC/C(C)=C/CO,0.255
19,COc1ccc2oc(-c3ccc(O)cc3)cc(=O)c2c1,1.23
20,COc1ccc2[nH]cc(CCNC(C)=O)c2c1,0.108
